Out of some 48,000 compounds screened, about 13,000 (27%) showed an effect of 50% or more. The list shows a part of the results.
Tested on: Wolbachia pipientis
Test: Anti-Wolbachia Cell-Based Screen
Format: functional
Set-up: scale not given: in the data most compounds retested in dose-response had high values
Settings: 5 µM

Compound	Percent Effect [%]
Cc1c(-c2n[nH]c3c2CN(CC2CCOC2)CC3)cccc1C(F)(F)F (stereo not drawn)	-2.371
O=C(NCCn1cnnc1C1CC1)c1c(O)cc(F)cc1F	120
O=C(NCC(Cc1cccc(F)c1)n1cccc1)C1CC1 (stereo not drawn)	6.756
COC(=O)NCC(=O)N1CCCn2nc(CN3CC[C@H](F)C3)cc2C1	-5.697
CC(Oc1ccccc1C(F)(F)F)C(=O)NS(=O)(=O)C(C)C (stereo not drawn)	-1.095
Cc1nc(C)c(CN(C)C2CCN(C(=O)OC(C)(C)C)CC2)s1	-6.792
COc1cccc(CN2CC3(CCNCC3)CCC2=O)c1OC	-5.805
O=C(O)C(F)(F)F.O=C(O)C(F)(F)F.O=C(O)C(F)(F)F.c1ccc(CN2Cc3[nH]nc(COc4cccnc4)c3C2)nc1	6.723
O=C(Cc1c[nH]c(=O)[nH]c1=O)N1CCCCC1CCc1cccc(O)c1 (stereo not drawn)	2.49
CC(=O)N1CCOC(c2cncc(CCC(N)=O)n2)C1 (stereo not drawn)	132.1
CC1=C(C(=O)N(C)Cc2noc3c2CCCC3)C(C)NC(=O)N1 (stereo not drawn)	99.57
COCCCN(C)c1nc(-c2ccncc2)nc(C)c1C	-12.12
O=C(CCc1ccc2c(c1)OCO2)Nc1cccnc1-n1cncn1	6.275
Cc1ncc(CN(C)C2CCCN(c3cccnn3)C2)s1 (stereo not drawn)	87.88
Nc1cc2c(nn1)CCN(C(=O)c1csc(-c3ccccc3)n1)C2	1.599
CC(C)CN1CCOC[C@H](Oc2ccc(S(C)(=O)=O)cc2)C1	2.76
CNC(=O)c1sccc1S(=O)(=O)NC	-5.377
CCOc1ccc([C@@H]2N[C@H](c3nccs3)Cc3ccsc32)cc1OC	113.5
Cc1noc2ncc(C(=O)NCC3CCOC3)cc12 (stereo not drawn)	-15.76
CCc1cn[nH]c1C1CCN(C(=O)c2cc(C(C)=O)c(C)[nH]c2=O)CC1	3.575
CCCc1nnc(NC(=O)N2CCCC2c2ccncc2)s1 (stereo not drawn)	3.484
CN(C)CCNC(=O)c1noc2c1CN(C(=O)N(C)C)CC2	9.564
Cc1cnn(CC2CN(CCS(=O)(=O)C(F)(F)F)CCO2)c1 (stereo not drawn)	-38.13
Cc1nc2cc(O)nn2c(C)c1CCC(=O)NCCCC(C)C	90.92
Fc1cccc(-n2ccc(CN3CCCC3Cn3cccn3)n2)c1 (stereo not drawn)	141.1
Cc1nc(CN2CCCC2Cn2cncn2)nc2ccccc12 (stereo not drawn)	12.85
CCCS(=O)(=O)NC(C)c1cccc(-n2cccn2)c1 (stereo not drawn)	-8.996

Compound	Percent Effect [%]
O=C(c1cccc(O)n1)N1CCC(O)(CN2CCC(F)(F)CC2)C1 (stereo not drawn)	119.2
Cn1ccnc1COc1ccc(CO)cc1	4.503
CCc1noc(C(C)N(C)Cc2ccc(OC)c(OC)c2)n1 (stereo not drawn)	9.709
COc1ccc(CC(=O)N2CCC(c3n[nH]c(C4CC4)n3)CC2)cc1	-2.488
COCCN1CCC(c2nc3c([nH]2)CC(C)(C)CNC3=O)CC1	-9.725
Cc1cccc(C)c1CNC1(CCO)CCOCC1	0.8259
O=C(c1ccccn1)N1CC[C@H]2C(=O)N(c3ccsc3)CCO[C@H]2C1	-15.02
CN1CCC(N(C)C(=O)CCc2ccc(F)c(F)c2)C1=O (stereo not drawn)	2.381
CCCN1C[C@H]2CC[C@@H]1CN(Cc1ccc(-n3cccn3)cc1)C2	12.23
Cc1cccc(C2CCCCCN2Cc2cn(C)nc2C)c1 (stereo not drawn)	99.27
Cl.Cl.O=C(NCc1cncc2c1CCN(Cc1cccc(F)c1)C2)C1CC1	1.539
O=S(=O)(C1CC1)N1CCC(Cn2cccn2)CC1	1.748
O=C(NCc1ccc(Cl)cc1)[C@@H]1Cc2[nH]cnc2CN1CC1CC1	10.78
Cn1ccc2c(C(=O)N3CCN(C(=O)C4CCCC4)CC3)cccc21	117.3
CC(C)NC1CCc2c(ccc(=O)n2CCN2CCCC2=O)C1.O=C(O)C(F)(F)F (stereo not drawn)	-4.2
CNC(=O)CCc1cc(C)nc(C2CCCCN2)n1 (stereo not drawn)	122.2
Cc1cc(N(C)C)nc(C2(C)CCNCC2)n1	87.74
Cc1ccc(C(=O)NCCCn2cccn2)c(=O)[nH]1	22.25
CN(C)C(=O)c1n[nH]c2c1CN(Cc1ccccn1)CC2.O=C(O)C(F)(F)F	-21.72
Cc1nc(C)n(CC2CCCCN2Cc2nnc(C3CC3)o2)n1 (stereo not drawn)	1.656
CN(C)C(=O)CN1C[C@H]2CCN(C(=O)C3CCCO3)CC[C@H]2S1(=O)=O (stereo partly drawn)	-8.272
Cc1cc(-c2cnn(CCNC(=O)C3CCCO3)c2C2CC2)on1 (stereo not drawn)	-7.58
COc1ncccc1NC(=O)C1CCS(=O)(=O)C1 (stereo not drawn)	1.624
C[C@@H]1CN(S(=O)(=O)c2ccc(F)cc2F)C[C@]1(C)O	4.198
Cc1nc(NC(=O)C(C)N2CCN(c3cnccn3)CC2)sc1C (stereo not drawn)	1.711
CCOc1ccccc1OCCN(C)Cc1ncnn1CC	-5.335

Source: ChEMBL document CHEMBL3988442, “University of Dundee, Small-Polar-MMV Screening Library” (2021)
